Assay results: PubChem BioAssay (Tox21)
Active and inactive are the calls of the source. Entries that show only a call come without a potency. Calls come from the whole dose curve; as a rule, active = well fitted activation curve with a large enough effect in the repeat runs; inconclusive = weak or mixed curves; inactive = flat fitted curve, though single readings scatter.

Test: A CellTox Green Cytotoxicity Assay to monitor cytotoxicity in HEK293 cells - 0 hour (AID 1224869); note: nearly all actives have a fitted effect of over 50% in size
Conditions: CellTox Green fluorescence; series mostly up to 76.8 µM
Source text: National Center for Advancing Translational Sciences [NCATS]
NIH Chemical Genomics Center [NCGC]
U.S. Environmental Protection Agency [EPA]
National Institutes of Environmental Health Sciences [NIEHS]
National Toxicology Program [NTP]
Cell-based models are critical for drug discovery. Determining the natural cytotoxic effects resulting from test compounds is an essential research activity. A CellTox Green Cytotoxicity Assay to monitor cytotoxicity in real time of continues cell culture during 40 hours of the compound treatment was used to screen Tox21 10K library compounds in Hek293 cells. CellTox Green Cytotoxicity Assay is a nonlytic, homogeneous, biofluorescent method to measure cytotoxicity in cell culture after experimental manipulation. The assay system uses a proprietary asymmetric cyanine dye that is excluded from viable cells but preferentially stains the dead cell's DNA. […] Viable cells produce no appreciable increases in fluorescence. Therefore, the fluorescence signal produced by the binding interaction with dead cell DNA is proportional to cytotoxicity.
The mixture of Hek293 cell suspension and reagents were dispensed at 600cells/6 ul/well in 1536-well tissue culture treated black solid bottom plates using a Multidrop dispenser. After the assay plates were incubated at a 37 C/5% CO2 incubator for 5 hours, 23 nL of compounds dissolved in DMSO, positive and negative controls was transferred to the assay plate by a pintool work station. The plates were incubated at 37 C for 40 hours. The fluorescence intensity were measured at 0h, 8h, 16h, 24h, 32h and 40h time points using ViewLux plate reader during compound treatment.

| Structure (SMILES) | Potency | cytotoxicity |
| --- | --- | --- |
| C=CCOCC(CC)(CO)COCC=C | inactive | – |
| Brc1c(NC2=NCCN2)ccc2nccnc12 | inactive | – |
| CC1=CC(C)C(C=O)CC1 (stereo not given) | inactive | – |
| CCCCCCCCCCCCN(CCCCCCCCCCCC)CCCCCCCCCCCC | inactive | – |
| C/C=C(\C)C#N | inactive | – |
| CCSC(=O)N(CC(C)C)CC(C)C | inactive | – |
| CCOC(=O)[C@H](CCc1ccccc1)N[C@@H](C)C(=O)N1[C@H](C(=O)O)C[C@@H]2CCC[C@@H]21 | inactive | – |
| NC(=O)c1ccc([N+](=O)[O-])cc1 | inactive | – |
| c1ccc(CC2=NCCN2)cc1 | inactive | – |
| CCC=O | inactive | – |
| COCCCOCCCOC | inactive | – |
| NCCc1cnc[nH]1 | inactive | – |
| COc1nc(N)nc2c1ncn2[C@@H]1O[C@H](CO)[C@@H](O)[C@@H]1O | inactive | – |
| CCOC(=O)CC(C)=O | inactive | – |
| C[C@H](NC(CCc1ccccc1)C(=O)O)C(=O)N1CCC[C@H]1C(=O)O (stereo not given in full) | inactive | – |
| CCOC(=O)Nc1ccc(NCc2ccc(F)cc2)nc1N | inactive | – |
| CC/C=C\CCOC(C)=O | inactive | – |
| CN1CC(=O)NC1=N | inactive | – |
| Nc1c[n+](N2CCOCC2)no1 | inactive | – |
| CN(C(=O)c1c(O)c2ccccc2n(C)c1=O)c1ccccc1 | inactive | – |

| Structure (SMILES) | Potency | cytotoxicity |
| --- | --- | --- |
| CCCN1CCCC[C@H]1C(=O)Nc1c(C)cccc1C | inactive | – |
| O=C1CCCCCCCCCCCN1 | inactive | – |
| ClC(Cl)(Br)Br | inactive | – |
| CC(C)c1cc2c(cc1S(=O)(=O)O)[C@@]1(C)CCC[C@@](C)(C(=O)O)[C@@H]1CC2 | inactive | – |
| N[C@H](C(=O)O)c1ccc(O)cc1 | – | -2.5% [at 15.8 µM] (inactive) |
| CN1C(=O)N(C)C(O)C1O (stereo not given) | inactive | – |
| CC(NC(CCc1ccccc1)C(=O)O)C(=O)N1C(=O)N(C)CC1C(=O)O (stereo not given) | inactive | – |
| OC1CCCCC1c1ccccc1 (stereo not given) | inactive | – |
| Nc1ccc(S(=O)(=O)Nc2ccnn2-c2ccccc2)cc1 | – | 1.17% [at 15.8 µM] (inactive) |
| COC(=O)c1cc(C(=O)OC)cc(S(=O)(=O)O)c1 | inactive | – |
| C[C@@H]1CCN(C(=O)[C@H](CCCN=C(N)N)NS(=O)(=O)c2cccc3c2NC[C@H](C)C3)[C@@H](C(=O)O)C1 | inactive | – |
| CC(=O)c1ccccc1O | inactive | – |
| CCN1CCC[C@H]1CNC(=O)c1cc(S(N)(=O)=O)ccc1OC | inactive | – |
| O=S(O)CO | inactive | – |
| CN1CCC(=C2c3ccccc3CC(=O)c3sccc32)CC1 | inactive | – |
| Nc1cc(=O)[nH]c(N)n1 | inactive | – |
| CN1N=C(C(N)=O)CCC1=O | inactive | – |
| CCCCCCCCCCCCCC=O | – | -4.46% [at 6.97 µM] (inactive) |
| CN(C)CCCN1c2ccccc2CCc2ccc(Cl)cc21 | inactive | – |
| CCn1ccnc1CC1COc2ccccc2O1 (stereo not given) | inactive | – |
